Measurements: PubChem BioAssay AID2577 (National Center for Advancing Translational Sciences (NCATS), 2010)
Activity calls are given as the source filed them. The call rests on the fitted dose curve; in most records, active means well fitted curve in the direction sought with a large enough effect; inactive means no such curve, though single readings can be large or run the other way.

biological target: Lysosomal alpha-glucosidase (Homo sapiens) (UniProt P10253); assay: qHTS Assay for Inhibitors and Activators of N370S glucocerebrosidase as a Potential Chaperone Treatment of Gaucher Disease: Alpha-Glucosidase Counterscreen; conditions: purified human alpha-glucosidase, 4MU-alpha-glucoside fluorescence
Excerpt: NIH Chemical Genomics Center [NCGC] NIH Molecular Libraries Probe Production Centers Network [MLPCN] MLPCN Grant: MH086442-01 Assay Submitter (PI): Wei Zheng Glucocerebrosidase (GC) catalyzes the hydrolysis of beta-glucocerebroside to glucose and ceramide in lysosomes. Mutations in the glucocerebrosidase gene result in Gaucher disease, an autosomal recessive lysosomal storage disorder. Many of the mutations encountered in patients with Gaucher disease are missense alterations that may cause misfolding, decreased stability and/or mistrafficking of this lysosomal protein. […] These inhibitors include iminosugar analogs and three non-iminosugar inhibitors identified from a previous HTS of 62,000 compounds with the wild type recombinant enzyme. However, the enhancement of enzyme activity by the chaperone action of an enzyme inhibitor must be balanced against the direct inhibition of the enzyme. An enzyme activator could also function as a chaperone by binding to the enzyme and helping to correct its misfolding and mistrafficking. While activators for GC have not yet been identified, they may have better therapeutic potential than inhibitors. Therefore the discovery and development of chemical activators may provide a new strategy for the chaperone therapy. To characterize compound selectivity, selected hits from the primary screen were screened against purified alpha-glucosidase, a related sugar hydrolase. Alpha-glucosidase is responsible for hydrolysis of terminal, non-reducing 1,4-linked alpha-D-glucose residues with release of alpha-D-glucose.
NCGC Assay Protocol Summary: This is a fluorogenic enzyme assay with 4-methylumbelliferyl-alpha-D-[…] as the substrate and human alpha-glucosidase as the enzyme preparation. Upon the hydrolysis of this fluorogenic substrate, the resulting product, 1. 4-methyllumbelliferone, can be excited at 365 nm and emits at 440 nm which can be detected by a standard fluorescence plate reader. Data were normalized to the controls for basal activity (without enzyme) and 100% activity (with enzyme). The AC50 values were determined from concentration-response data modeled with the standard Hill equation. Assay buffer: 50 mM citric acid (titrated with potassium phosphate to pH 5.0), 0.005% Tween-20, pH 5.0. (pH 5.0 is an optimal condition for this enzyme assay) 1536-well assay protocol for the human alpha-glucosidase: (1) Add 2 ul/well of enzyme (4 nM final) (2) Add 23 nL compounds in DMSO solution. The final titration was 0.7 nM to 77 uM. (3) Add 1 ul of substrate (400 uM final) (4) Incubate at room temperature for 20 min. (5) Add 2 ul stop solution (1M NaOH and 1M Glycine mixture, pH 10) (6) Detect the assay plate in a ViewLux plate reader (PerkinElmer) with Ex=365 nm and Em=440nm. Keywords: Alpha-glucosidase, Pompe Disease, pharmacological chaperone, chaperone therapy, high throughput screening, alpha-glucosidase inhibitor, MLSMR, MLSCN, NIH Roadmap, qHTS and NCGC

Structure (SMILES) | max response
COc1ccc(-c2nc(N3CCN(S(=O)(=O)c4ccc(F)cc4)CC3)c3ccccc3n2)cc1 | -2.56% (inactive)
Cc1ccc(S(=O)(=O)N2CCN(c3nc(-c4cccs4)nc4ccccc34)CC2)cc1 | -8.42% (inactive)
O=S(=O)(c1cccc(C(F)(F)F)c1)N1CCN(c2nc(-c3cccs3)nc3ccccc23)CC1 | -4.78% (inactive)
O=[N+]([O-])c1ccc(S(=O)(=O)N2CCN(c3nc(-c4ccccc4)nc4ccccc34)CC2)cc1 | -3.59% (inactive)
O=S(=O)(c1ccc(Br)cc1)N1CCN(c2nc(-c3ccccc3)nc3ccccc23)CC1 | -1.71% (inactive)
CC(=O)c1ccc(S(=O)(=O)N2CCN(c3nc(-c4ccccc4)nc4ccccc34)CC2)cc1 | -3.56% (inactive)
CC(=O)c1ccc(S(=O)(=O)N2CCN(c3nc(-c4cccs4)nc4ccccc34)CC2)cc1 | -5.52% (inactive)
O=S(=O)(c1ccccc1Br)N1CCN(c2nc(-c3cccs3)nc3ccccc23)CC1 | -2.87% (inactive)
O=S(=O)(c1ccc2c(c1)CCCC2)N1CCN(c2nc(-c3cccs3)nc3ccccc23)CC1 | -7.5% (inactive)
Cc1ccc(S(=O)(=O)N2CCN(c3nc(-c4ccc(F)cc4)nc4cc(Cl)ccc34)CC2)cc1 | -4.96% (inactive)
O=S(=O)(c1ccc(Cl)cc1)N1CCN(c2nc(-c3cccc(Br)c3)nc3ccccc23)CC1 | -4.16% (inactive)
O=S(=O)(c1ccccc1C(F)(F)F)N1CCN(c2nc(-c3cccs3)nc3ccccc23)CC1 | -3.11% (inactive)
O=[N+]([O-])c1cccc(S(=O)(=O)N2CCN(c3nc(-c4cccs4)nc4ccccc34)CC2)c1 | -3.53% (inactive)
COc1ccc(-c2nc(N3CCN(S(=O)(=O)c4ccccc4)CC3)c3ccccc3n2)cc1 | -7.46% (inactive)
O=S(=O)(c1ccc(OC(F)(F)F)cc1)N1CCN(c2nc(-c3cccs3)nc3ccccc23)CC1 | -3.54% (inactive)
O=S(=O)(c1ccc(C(F)(F)F)cc1)N1CCN(c2nc(-c3cccs3)nc3ccccc23)CC1 | -11.2% (inactive)
O=S(=O)(c1ccc(Br)cc1)N1CCN(c2nc(-c3cccs3)nc3ccccc23)CC1 | -4.2% (inactive)
Cc1ccc(S(=O)(=O)N2CCN(c3nc(-c4ccccc4)nc4ccccc34)CC2)cc1 | -13.1% (inactive)
O=S(=O)(c1ccccc1)N1CCN(c2nc(-c3cccs3)nc3ccccc23)CC1 | -12.9% (inactive)
NS(=O)(=O)c1ccc(S(=O)(=O)N2CCN(c3nc(-c4cccs4)nc4ccccc34)CC2)cc1 | -10.5% (inactive)

Structure (SMILES) | max response
O=S(=O)(c1cccc(Cl)c1)N1CCN(c2nc(-c3ccccc3)nc3ccccc23)CC1 | -3.54% (inactive)
CCOc1ccc(S(=O)(=O)N2CCN(c3nc(-c4ccccc4)nc4ccccc34)CC2)cc1OCC | -7.31% (inactive)
O=S(=O)(c1ccccc1Cl)N1CCN(c2nc(-c3ccccc3)nc3ccccc23)CC1 | -4.34% (inactive)
CCOc1ccc(S(=O)(=O)N2CCN(c3nc(-c4ccccc4)nc4ccccc34)CC2)cc1 | -10.9% (inactive)
O=S(=O)(c1cccc(C(F)(F)F)c1)N1CCN(c2nc(-c3cccs3)nc3cc(Cl)ccc23)CC1 | -7.27% (inactive)
O=S(=O)(c1ccc(Cl)cc1)N1CCN(c2nc(-c3ccc(Cl)cc3)nc3ccccc23)CC1 | 1.68% (inactive)
N#Cc1ccccc1S(=O)(=O)N1CCN(c2nc(-c3cccs3)nc3ccccc23)CC1 | -5.04% (inactive)
O=S(=O)(c1cccc(Br)c1)N1CCN(c2nc(-c3cccs3)nc3ccccc23)CC1 | -9.65% (inactive)
O=S(=O)(c1ccc(Cl)cc1)N1CCN(c2nc(-c3cccs3)nc3ccccc23)CC1 | -6.67% (inactive)
O=S(=O)(c1ccccc1Br)N1CCN(c2nc(-c3ccccc3)nc3ccccc23)CC1 | -18.6% (inactive)
O=S(=O)(c1ccc2c(c1)CCCC2)N1CCN(c2nc(-c3ccccc3)nc3ccccc23)CC1 | -8.51% (inactive)
O=S(=O)(c1ccccc1Cl)N1CCN(c2nc(-c3cccs3)nc3ccccc23)CC1 | -12.9% (inactive)
O=S(=O)(c1ccc(F)cc1)N1CCN(c2nc(-c3cccc(Br)c3)nc3ccccc23)CC1 | -5.01% (inactive)
COc1ccc(S(=O)(=O)N2CCN(c3nc(-c4cccs4)nc4ccccc34)CC2)cc1OC | -12% (inactive)
O=S(=O)(c1ccccc1)N1CCN(c2nc(-c3ccc(F)cc3)nc3cc(Cl)ccc23)CC1 | -8.72% (inactive)
S=C(NCCCc1cnc[nH]1)NCCCN(Cc1ccc(Cl)c(Cl)c1)c1ccc(Br)cn1 | -4.15% (inactive)
O=S(=O)(c1ccc2ccccc2c1)N1CCN(c2nc(-c3ccccc3)nc3ccccc23)CC1 | -4.15% (inactive)
O=S(=O)(c1ccc2c(c1)OCCO2)N1CCN(c2nc(-c3cccs3)nc3ccccc23)CC1 | -3.67% (inactive)
O=S(=O)(c1ccc2c(c1)CCC2)N1CCN(c2nc(-c3ccccc3)nc3ccccc23)CC1 | -9.75% (inactive)
O=S(=O)(c1cccc(C(F)(F)F)c1)N1CCN(c2nc(-c3ccccc3)nc3ccccc23)CC1 | -12.7% (inactive)
